Assay [1] concerns the target AR (gene 367) (UniProt P10275). Briefly: ACEA_AR_antagonist_80hr: ACEA Biosciences xCELLigence Real-Time Cell Analysis on Androgen Receptor Antagonism for Proliferation (AID 2283787).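 Also: 22Rv1 human prostate cancer cells with growth followed by electrical impedance; hits lower the impedance growth signal relative to DMSO.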 Put shortly:
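Growth-kinetic antagonist readout in 22Rv1 cells, taken 80 h after continuous compound exposure. Activity fitted as signal loss relative to DMSO negative control.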

Assay [2] in a line: ATG_M_06_XSP2: Attagene TRANS-FACTORIAL Multi-Species (XSP2) HepG2 Assay for M06 Transcription Factor (Internal Marker) (AID 2283811).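 Also: hits are increases in signal above the DMSO baseline.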 Put shortly: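 HepG2, multiplexed reporter transfection; 24 h dosing; AR stimulated with 3 nM 6-alpha-fluorotestosterone + 1.5 nM norgestrel; RNA → RT-PCR → 6-FAM primer extension → HpaI → CE. Positive direction vs DMSO.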
Assay [3] deals with turtle Estrogen Receptor (ERa), gene 101933533. The experiment in a line: ATG_trERa_XSP2: Attagene TRANS-FACTORIAL Multi-Species (XSP2) HepG2 Assay for turtle Estrogen Receptor (ERa) (AID 2283812).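 Also: human HepG2 liver cells transiently expressing turtle ERa-Gal4 chimeric receptor; actives raise reporter signal above DMSO so AC50 reflects agonist activity.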 Put shortly: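 HepG2 cells transiently transfected with GAL4-UAS reporter units expressing turtle ERa-Gal4 chimera. Reporter mRNA measured after 24 h dosing by RT-PCR, fluorescent labelling and capillary electrophoresis; gain of signal fitted versus DMSO.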

Assay [4] deals with Estrogen receptor beta (Homo sapiens) (UniProt Q92731). The experiment in a line: ATG_hERb_XSP2: Attagene TRANS-FACTORIAL Multi-Species (XSP2) HepG2 Assay for human Estrogen Receptor (ERb) (AID 2283813).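 Also: actives raise reporter mRNA above DMSO so AC50 reflects agonist induction.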 Put shortly: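 HepG2 cells transiently transfected with GAL4-UAS reporter units and chimeric human ERb-Gal4, 24 h exposure. Reporter mRNA quantified by RT-PCR with FAM labelling, HpaI digestion and capillary electrophoresis; gain of signal versus DMSO.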

Assay [5] concerns the target GAL4 Transcription Factor (Internal Marker), GAL4 (gene 855828) (UniProt P04386). Briefly: ATG_GAL4_XSP2: Attagene TRANS-FACTORIAL Multi-Species (XSP2) HepG2 Assay for GAL4 Transcription Factor (Internal Marker) (AID 2283814).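 Also: GAL4 reporter mRNA background control in MRTU transfected cells not a receptor target.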 An outline of the steps: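 HepG2 cells transiently transfected with GAL4-UAS reporter units, stimulated with 3 nM 6-alpha-fluorotestosterone plus 1.5 nM norgestrel, dosed 24 h. Reporter mRNA by RT-PCR/capillary electrophoresis; gain-of-signal fit versus DMSO, background control.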

In assay [6] the target is zebrafish Estrogen Receptor (ER1), esr1 (gene 259252) (UniProt P57717). Briefly: ATG_zfER1_XSP2: Attagene TRANS-FACTORIAL Multi-Species (XSP2) HepG2 Assay for zebrafish Estrogen Receptor (ER1) (AID 2283816). An outline of the steps:
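HepG2 cells transiently transfected with a GAL4-UAS reporter and a chimeric zebrafish ER1-Gal4 construct, dosed 24 h. Reporter mRNA quantified by RT-PCR, labelling, HpaI digestion and capillary electrophoresis, relative to DMSO.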

The target of assay [7] is chicken Estrogen Receptor (ERa), ESR1 (gene 396099) (UniProt P06212). The experiment in a line: ATG_chERa_XSP2: Attagene TRANS-FACTORIAL Multi-Species (XSP2) HepG2 Assay for chicken Estrogen Receptor (ERa) (AID 2283817).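 Also: actives raise reporter signal above DMSO so AC50 reflects ER activation.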 An outline of the steps:
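Transient MRTU transfection of HepG2 → 24 h chemical dosing → TriZol RNA, oligo(dT) RT → PCR, 6-FAM primer extension, HpaI digest → CE quantitation of chicken ERa-Gal4-driven reporter mRNA. Positive direction vs DMSO.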

Assay [8] deals with Estrogen receptor beta (Homo sapiens) (UniProt Q92731). The experiment in a line: ATG_hERb_XSP1: Attagene TRANS-FACTORIAL Multi-Species (XSP1) HepG2 Assay for human Estrogen Receptor (ESR2) (AID 2283788). An outline of the steps: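 Measured endpoint is transcriptional gain of signal from a GAL4-UAS reporter controlled by chimeric ERβ in HepG2 liver cells. Exposure lasts 24 h alongside 3 nM 6-alpha-fluorotestosterone, with DMSO as negative control.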

In assay [9] the target is GAL4 Transcription Factor (Internal Marker), GAL4 (gene 855828) (UniProt P04386). Briefly: ATG_GAL4_XSP1: Attagene TRANS-FACTORIAL Multi-Species (XSP1) HepG2 Assay for GAL4 Transcription Factor (Internal Marker) (AID 2283789). An outline of the steps:
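HepG2 cells transiently transfected with multiplexed GAL4-UAS reporter units were exposed for 24 h with 3 nM 6-alpha-fluorotestosterone present. Reporter mRNA was quantified by RT-PCR, FAM labelling, HpaI digestion and capillary electrophoresis; background-control readout, gain-of-signal versus DMSO.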

Assay [10] in a line: ATG_M_06_XSP1: Attagene TRANS-FACTORIAL Multi-Species (XSP1) HepG2 Assay for M06 Transcription Factor (Internal Marker) (AID 2283790). An outline of the steps:
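Transfected HepG2 multi-reporter system treated 24 h in the presence of 3 nM 6-alpha-fluorotestosterone. The M06 internal marker transcript was quantified by RT-PCR with capillary electrophoresis as a background control, and gain of signal was scored versus DMSO.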

Assay [11] in a line: ATG_M_61_XSP1: Attagene TRANS-FACTORIAL Multi-Species (XSP1) HepG2 Assay for M61 Transcription Factor (Internal Marker) (AID 2283797). Put shortly:
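HepG2 cells transiently transfected with multiplexed GAL4-driven reporter units, dosed 24 h with 3 nM 6-alpha-fluorotestosterone present. Reporter mRNA quantified by RT-PCR, 6-FAM labelling, HpaI digestion and capillary electrophoresis; internal-marker background control, gain of signal versus DMSO.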

The target of assay [12] is mouse Peroxisome Proliferator-activated Receptor gamma (PPARg), Pparg (gene 19016) (UniProt P37238). Briefly: ATG_mPPARg_XSP1: Attagene TRANS-FACTORIAL Multi-Species (XSP1) HepG2 Assay for mouse Peroxisome Proliferator-activated Receptor gamma (PPARg) (AID 2283802). Put shortly:
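HepG2 cells transiently transfected with GAL4-UAS reporter units driven by mouse PPARg–GAL4 chimera; 3 nM 6-alpha-fluorotestosterone present. After 24 h dosing, reporter mRNA quantified by RT-PCR, fluorescent labelling and capillary electrophoresis; gain of signal versus DMSO.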

The target in assay [13] is Nuclear receptor subfamily 1 group I member 2 (Mus musculus) (UniProt O54915). Briefly: ATG_mPXR_XSP1: Attagene TRANS-FACTORIAL Multi-Species (XSP1) HepG2 Assay for mouse Pregnane X Receptor (PXR) (AID 2283803). Put shortly:
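Transiently transfected HepG2 cells expressing a receptor-Gal4 chimera drive a GAL4-UAS reporter; 3 nM 6-alpha-fluorotestosterone included. Reporter mRNA read 24 h post-dose by RT-PCR and capillary electrophoresis; gain of signal relative to DMSO.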

Assay [14] deals with frog Thyroid hormone Receptor alpha (TRa), thra-a (gene 397942) (UniProt P15204). The experiment in a line: ATG_frTRa_XSP1: Attagene TRANS-FACTORIAL Multi-Species (XSP1) HepG2 Assay for frog Thyroid hormone Receptor alpha (TRa) (AID 2283804). An outline of the steps: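 HepG2 cells transiently transfected with frog TRa-GAL4 chimeric reporter units, dosed 24 hr with 3 nM 6-alpha-fluorotestosterone present; reporter mRNA quantified by RT-PCR, fluorescent labelling and capillary electrophoresis, gain of signal versus DMSO.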

The target of assay [15] is human Thyroid hormone Receptor alpha (TRa), THRA (gene 7067) (UniProt P10827). The experiment in a line: ATG_hTRa_XSP1: Attagene TRANS-FACTORIAL Multi-Species (XSP1) HepG2 Assay for human Thyroid hormone Receptor alpha (TRa) (AID 2283805). Put shortly:
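HepG2 cells transiently transfected with GAL4-UAS reporter units expressing chimeric NR-Gal4 proteins, dosed 24 hours with 3 nM 6-alpha-fluorotestosterone present. Reporter mRNA measured by RT-PCR and capillary electrophoresis; gain of signal fitted versus DMSO.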

Assay [16] has as its system turtle Thyroid Hormone Receptor, alpha (TRa), gene 101949057. The experiment in a line: ATG_trTRa_XSP1: Attagene TRANS-FACTORIAL Multi-Species (XSP1) HepG2 Assay for turtle Thyroid Hormone Receptor, alpha (TRa) (AID 2283806). An outline of the steps:
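HepG2 cells transiently transfected with GAL4-UAS reporter units and chimeric receptor-Gal4 constructs, with 3 nM 6-alpha-fluorotestosterone present. Reporter mRNA was quantified 24 h after dosing by RT-PCR, 6-FAM labelling and capillary electrophoresis; gain of signal versus DMSO.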

In assay [17] the target is zebrafish Thyroid Hormone Receptor alpha (TRa), thraa (gene 30670) (UniProt Q98867). Briefly: ATG_zfTRa_XSP1: Attagene TRANS-FACTORIAL Multi-Species (XSP1) HepG2 Assay for zebrafish Thyroid Hormone Receptor alpha (TRa) (AID 2283807). An outline of the steps:
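HepG2 cells transiently transfected with GAL4-UAS reporter units including a zebrafish TRa–Gal4 chimera, dosed 24 h with 3 nM 6-alpha-fluorotestosterone present. Reporter mRNA quantified by RT-PCR and capillary electrophoresis; gain versus DMSO.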

In assay [18] the target is human Thyroid hormone Receptor beta (TRb), THRB (gene 7068) (UniProt P10828). The experiment in a line: ATG_hTRb_XSP1: Attagene TRANS-FACTORIAL Multi-Species (XSP1) HepG2 Assay for human Thyroid hormone Receptor beta (TRb) (AID 2283808). An outline of the steps:
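HepG2 cells transiently transfected with reporter units driving GAL4-UAS reporters for chimeric NR-Gal4 proteins; 24 h chemical exposure with 3 nM 6-alpha-fluorotestosterone present. Reporter mRNA quantified by RT-PCR and capillary electrophoresis, gain of signal versus DMSO.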

Assay [19] concerns the target zebrafish Thyroid Hormone Receptor beta (TRb), thrb (gene 30607) (UniProt Q9PVE4). Briefly: ATG_zfTRb_XSP1: Attagene TRANS-FACTORIAL Multi-Species (XSP1) HepG2 Assay for zebrafish Thyroid Hormone Receptor beta (TRb) (AID 2283809). Put shortly:
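HepG2 cells transiently transfected with multiplexed GAL4-UAS reporter units expressing chimeric zebrafish TRb–Gal4. Dosed 24 h with 3 nM 6-alpha-fluorotestosterone present; reporter mRNA measured by RT-PCR, HpaI digestion and capillary electrophoresis; gain of signal versus DMSO.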

The nature of assay [20]: ATG_XTT_Cytotoxicity_XSP1: Cytotoxicity Assessment in the Attagene TRANS-FACTORIAL Multi-Species (XSP1) HepG2 Assay (AID 2283810). An outline of the steps:
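XTT viability readout taken at 24 hours post-dosing in HepG2 liver cells co-treated with 3 nM 6-alpha-fluorotestosterone. Signal loss relative to DMSO controls reflects cytotoxicity.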

“And” between values parts separate entries of the source, which are not always exact repeats. Equal values may be shown once. Records with an inconclusive call do not appear. Some compounds were tested as several samples or in several runs, with calls that do not always agree. The source made the active and inactive calls. The calls were made as follows: active = hit-call score of the fitted dose curve at least 0.9, where 1 is the maximum; inconclusive = response in the unintended direction; inactive = score below 0.9.

One may read the AC50 as the concentration giving half of the maximal activity seen.

Sequence of GAL4 Transcription Factor (Internal Marker), GAL4 (gene 855828) (P04386 whole entry, looked up, the tested form may be a part): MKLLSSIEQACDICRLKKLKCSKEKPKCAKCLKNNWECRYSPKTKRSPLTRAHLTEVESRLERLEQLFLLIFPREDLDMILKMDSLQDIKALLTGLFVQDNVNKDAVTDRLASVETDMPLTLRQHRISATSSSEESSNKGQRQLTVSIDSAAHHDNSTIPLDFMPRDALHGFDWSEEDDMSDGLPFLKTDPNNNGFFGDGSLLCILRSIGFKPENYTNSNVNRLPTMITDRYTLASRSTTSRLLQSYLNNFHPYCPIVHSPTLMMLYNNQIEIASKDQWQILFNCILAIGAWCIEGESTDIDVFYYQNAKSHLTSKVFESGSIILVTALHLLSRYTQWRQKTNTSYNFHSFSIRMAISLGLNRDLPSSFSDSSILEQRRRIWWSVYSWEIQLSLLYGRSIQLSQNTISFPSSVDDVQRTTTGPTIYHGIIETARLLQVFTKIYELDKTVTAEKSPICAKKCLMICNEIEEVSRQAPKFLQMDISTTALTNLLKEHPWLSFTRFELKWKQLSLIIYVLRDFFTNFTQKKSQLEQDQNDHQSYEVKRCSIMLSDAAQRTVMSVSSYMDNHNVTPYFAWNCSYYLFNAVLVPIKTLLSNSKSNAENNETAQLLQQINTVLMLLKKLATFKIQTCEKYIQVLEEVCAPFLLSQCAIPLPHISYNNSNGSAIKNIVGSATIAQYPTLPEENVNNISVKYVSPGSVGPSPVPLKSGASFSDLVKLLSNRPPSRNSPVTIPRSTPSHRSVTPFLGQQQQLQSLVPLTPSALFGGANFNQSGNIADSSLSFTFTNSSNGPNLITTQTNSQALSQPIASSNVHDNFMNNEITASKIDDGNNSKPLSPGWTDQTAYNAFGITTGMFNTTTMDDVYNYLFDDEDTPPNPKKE
Sequence of zebrafish Estrogen Receptor (ER1), esr1 (gene 259252) (P57717 whole entry, looked up, the tested form may be a part): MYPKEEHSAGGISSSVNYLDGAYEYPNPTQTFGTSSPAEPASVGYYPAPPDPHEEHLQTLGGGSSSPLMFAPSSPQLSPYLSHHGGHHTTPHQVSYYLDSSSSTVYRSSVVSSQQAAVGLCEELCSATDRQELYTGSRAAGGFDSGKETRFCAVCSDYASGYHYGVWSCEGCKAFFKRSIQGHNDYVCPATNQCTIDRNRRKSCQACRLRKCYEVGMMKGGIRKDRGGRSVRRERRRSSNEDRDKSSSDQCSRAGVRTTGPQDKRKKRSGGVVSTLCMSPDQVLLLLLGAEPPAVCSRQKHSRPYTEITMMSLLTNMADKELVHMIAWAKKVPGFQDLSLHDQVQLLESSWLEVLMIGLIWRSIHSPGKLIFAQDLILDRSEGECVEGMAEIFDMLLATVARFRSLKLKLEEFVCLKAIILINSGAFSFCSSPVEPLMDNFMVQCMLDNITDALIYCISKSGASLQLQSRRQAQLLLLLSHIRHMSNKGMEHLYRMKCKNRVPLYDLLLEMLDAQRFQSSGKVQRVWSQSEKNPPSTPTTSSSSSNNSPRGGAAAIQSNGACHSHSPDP
Sequence of Estrogen receptor beta (Homo sapiens) (Q92731 whole entry, looked up, the tested form may be a part): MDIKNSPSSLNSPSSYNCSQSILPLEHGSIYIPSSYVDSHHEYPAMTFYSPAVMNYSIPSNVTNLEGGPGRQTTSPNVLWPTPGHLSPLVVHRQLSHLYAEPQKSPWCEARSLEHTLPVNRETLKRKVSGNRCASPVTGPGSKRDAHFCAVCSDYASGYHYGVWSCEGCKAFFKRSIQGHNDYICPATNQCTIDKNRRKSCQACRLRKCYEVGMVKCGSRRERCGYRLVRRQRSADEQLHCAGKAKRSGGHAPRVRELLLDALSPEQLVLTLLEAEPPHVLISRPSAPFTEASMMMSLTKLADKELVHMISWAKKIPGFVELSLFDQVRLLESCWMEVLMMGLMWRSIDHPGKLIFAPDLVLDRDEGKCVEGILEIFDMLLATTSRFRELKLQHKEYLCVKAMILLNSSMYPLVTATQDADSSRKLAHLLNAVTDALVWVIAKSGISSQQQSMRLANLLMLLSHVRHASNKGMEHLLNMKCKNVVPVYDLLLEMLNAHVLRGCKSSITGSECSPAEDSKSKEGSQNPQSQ
Sequence of AR (gene 367) (P10275 whole entry, looked up): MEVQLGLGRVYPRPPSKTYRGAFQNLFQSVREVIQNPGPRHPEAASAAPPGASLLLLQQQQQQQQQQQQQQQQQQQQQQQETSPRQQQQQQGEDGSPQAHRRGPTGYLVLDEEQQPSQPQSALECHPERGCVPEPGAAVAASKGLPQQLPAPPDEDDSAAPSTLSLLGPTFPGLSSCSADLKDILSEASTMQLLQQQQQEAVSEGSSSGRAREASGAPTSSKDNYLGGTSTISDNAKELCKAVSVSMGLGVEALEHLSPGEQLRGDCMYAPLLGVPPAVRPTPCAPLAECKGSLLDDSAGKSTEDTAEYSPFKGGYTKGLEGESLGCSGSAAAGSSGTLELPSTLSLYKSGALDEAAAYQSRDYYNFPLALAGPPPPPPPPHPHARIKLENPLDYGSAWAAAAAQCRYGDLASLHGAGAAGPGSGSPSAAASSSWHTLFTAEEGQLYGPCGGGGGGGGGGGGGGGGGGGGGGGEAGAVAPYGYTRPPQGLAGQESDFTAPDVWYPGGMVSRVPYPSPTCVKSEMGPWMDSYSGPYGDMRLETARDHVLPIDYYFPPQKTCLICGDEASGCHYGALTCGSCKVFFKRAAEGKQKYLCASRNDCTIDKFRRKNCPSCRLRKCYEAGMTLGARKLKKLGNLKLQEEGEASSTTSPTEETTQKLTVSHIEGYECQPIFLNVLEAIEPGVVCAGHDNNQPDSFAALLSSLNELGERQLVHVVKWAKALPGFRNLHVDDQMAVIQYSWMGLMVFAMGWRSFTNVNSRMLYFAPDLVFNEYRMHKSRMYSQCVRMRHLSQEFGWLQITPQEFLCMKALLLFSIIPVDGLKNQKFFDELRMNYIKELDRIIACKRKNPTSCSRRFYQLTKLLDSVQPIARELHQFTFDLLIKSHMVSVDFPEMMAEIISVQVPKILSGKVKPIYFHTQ
Sequence of chicken Estrogen Receptor (ERa), ESR1 (gene 396099) (P06212 whole entry, looked up, the tested form may be a part): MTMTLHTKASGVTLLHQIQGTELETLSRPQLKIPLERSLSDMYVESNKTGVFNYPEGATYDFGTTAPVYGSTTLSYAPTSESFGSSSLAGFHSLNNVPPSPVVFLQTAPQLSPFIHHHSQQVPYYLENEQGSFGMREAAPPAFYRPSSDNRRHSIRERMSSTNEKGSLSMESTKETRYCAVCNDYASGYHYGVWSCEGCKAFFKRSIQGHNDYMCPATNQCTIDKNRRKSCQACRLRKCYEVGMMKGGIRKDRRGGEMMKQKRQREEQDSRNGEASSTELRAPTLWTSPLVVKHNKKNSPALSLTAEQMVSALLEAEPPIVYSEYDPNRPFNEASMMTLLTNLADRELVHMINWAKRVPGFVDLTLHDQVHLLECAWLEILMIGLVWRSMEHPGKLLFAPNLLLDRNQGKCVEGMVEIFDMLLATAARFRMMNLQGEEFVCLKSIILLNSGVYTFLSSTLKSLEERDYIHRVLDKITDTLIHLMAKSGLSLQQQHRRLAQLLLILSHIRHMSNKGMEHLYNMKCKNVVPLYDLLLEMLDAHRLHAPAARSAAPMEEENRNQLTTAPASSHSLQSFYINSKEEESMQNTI
Sequence of human Thyroid hormone Receptor alpha (TRa), THRA (gene 7067) (P10827 whole entry, looked up, the tested form may be a part): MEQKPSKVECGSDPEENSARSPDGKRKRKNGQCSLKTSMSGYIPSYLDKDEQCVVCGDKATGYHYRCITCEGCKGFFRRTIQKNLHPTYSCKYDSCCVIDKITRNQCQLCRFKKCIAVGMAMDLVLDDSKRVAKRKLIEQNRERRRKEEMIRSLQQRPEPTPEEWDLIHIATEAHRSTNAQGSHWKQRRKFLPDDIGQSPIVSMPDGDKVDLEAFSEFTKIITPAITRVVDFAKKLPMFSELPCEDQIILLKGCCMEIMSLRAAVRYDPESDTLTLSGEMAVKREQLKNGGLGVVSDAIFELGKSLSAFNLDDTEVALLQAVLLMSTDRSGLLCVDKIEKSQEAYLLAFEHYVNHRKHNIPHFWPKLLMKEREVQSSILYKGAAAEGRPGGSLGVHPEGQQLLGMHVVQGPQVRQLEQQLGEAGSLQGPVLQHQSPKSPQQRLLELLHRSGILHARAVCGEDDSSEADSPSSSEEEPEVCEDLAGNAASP
Sequence of mouse Peroxisome Proliferator-activated Receptor gamma (PPARg), Pparg (gene 19016) (P37238 whole entry, looked up, the tested form may be a part): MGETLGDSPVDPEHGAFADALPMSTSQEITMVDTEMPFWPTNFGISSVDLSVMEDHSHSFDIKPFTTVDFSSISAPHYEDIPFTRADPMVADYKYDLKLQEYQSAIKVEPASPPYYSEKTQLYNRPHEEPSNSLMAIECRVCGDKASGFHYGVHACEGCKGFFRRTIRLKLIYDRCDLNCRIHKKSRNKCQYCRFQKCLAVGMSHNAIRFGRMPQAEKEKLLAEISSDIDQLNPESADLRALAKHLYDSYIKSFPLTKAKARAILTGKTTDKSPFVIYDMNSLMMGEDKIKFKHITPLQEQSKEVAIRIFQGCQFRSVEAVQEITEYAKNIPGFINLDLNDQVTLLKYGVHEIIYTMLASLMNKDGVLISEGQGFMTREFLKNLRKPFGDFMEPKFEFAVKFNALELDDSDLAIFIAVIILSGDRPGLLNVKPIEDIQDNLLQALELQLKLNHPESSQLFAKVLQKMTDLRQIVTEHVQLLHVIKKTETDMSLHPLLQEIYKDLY
Sequence of zebrafish Thyroid Hormone Receptor alpha (TRa), thraa (gene 30670) (Q98867 whole entry, looked up, the tested form may be a part): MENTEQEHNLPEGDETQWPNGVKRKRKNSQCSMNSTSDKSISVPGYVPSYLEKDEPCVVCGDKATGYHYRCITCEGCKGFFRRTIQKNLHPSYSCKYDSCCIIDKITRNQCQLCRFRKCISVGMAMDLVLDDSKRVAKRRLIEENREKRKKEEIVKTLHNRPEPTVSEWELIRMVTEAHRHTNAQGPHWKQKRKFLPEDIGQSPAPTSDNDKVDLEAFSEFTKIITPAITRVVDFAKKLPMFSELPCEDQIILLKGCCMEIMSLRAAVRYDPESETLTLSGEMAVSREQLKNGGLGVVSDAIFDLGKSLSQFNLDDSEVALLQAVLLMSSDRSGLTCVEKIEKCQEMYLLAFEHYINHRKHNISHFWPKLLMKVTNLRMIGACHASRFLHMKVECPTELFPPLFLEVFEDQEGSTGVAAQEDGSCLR

With `Oc1ccc(Cl)cc1Cc1cc(Cl)ccc1O`, the AC50 in assay [1] was 10.2 µM (active).
As to `CCCCC/C=C\CCC=O`, the call in [1] was inactive.
As for `CC(C)c1ccc2cc(C(C)C)ccc2c1`, the result in [1] was inactive.
On to `O=c1cc(-c2ccccc2)oc2ccccc12`, for which, in [1], the AC50 is 0.0284 µM (active).
Consider `COC(=O)c1c(C)cc(O)c(C)c1O`, for which the result in [2], in assay [5] and in assay [6] was inactive. Besides, the half-maximal activity concentration (AC50) was 8.55 µM (active) and 31.2 µM (active) in assay [3]; 8.13 µM (active) and 12.3 µM (active) in [4]; 27.5 µM (active) in assay [6]; 19.8 µM (active) and 28.8 µM (active) in assay [7].
For `CC(C)(C)c1ccc(-c2ccc(C(C)(C)C)cc2)cc1`, in [1], the compound was called inactive.
`CC(C)=CCC[C@H](C)CCO`: the outcome in assay [1] was inactive.
For `O=C(c1ccc(O)cc1)c1ccc(O)cc1O`, the AC50 was 0.531 µM (active) in assay [8]; 3.24 µM (active) in assay [3]; 1.6 µM (active) in [4]; 4.75 µM (active) in assay [6]; 3.03 µM (active) in assay [7]. For the same compound, the outcome in assay [9], in assay [10], in [11], in assay [12], in assay [13] and in assay [14] was inactive. For the same compound, the result in assay [15], in assay [16], in assay [17], in assay [18], in [19] and in assay [20] was inactive. Moreover, the result in [2] and in [5] was inactive.
For `CCCc1ccc(OC)cc1`, in [1], the result was inactive.

These data come from PubChem BioAssay (EPA / NIEHS).
